The record followed here is PubChem BioAssay (NCATS).

Results filed as inconclusive are left out. Active and inactive are the calls of the source. Unless noted, calls come from the whole dose curve; as a rule, active = well fitted curve in the direction sought with a large enough effect; inconclusive = small, poorly fitted or top-dose-only effect, or another doubt; inactive = no such curve, though single readings can be large; an effect the other way counts as inactive or inconclusive.

The nature of test [1]: P-glycoprotein substrates identified in KB-8-5-11 adenocarcinoma cell line, qHTS therapeutic library screen (AID 1346987). Note: nearly all actives have a fitted effect of over 65% in size. Note: potency is the fitted concentration of half-maximal effect. An outline of the steps: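 Luminescence from CellTiter-Glo, read 5 min after addition, quantified survival of KB-8-5-11 (P-gp-overexpressing) cells exposed to compounds for 72 h. AC50 was derived from concentration-response curves.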
In general terms: qHTS replaces the single test concentration by a dilution series.

Test [2] in a line: Primary qHTS for inhibitors of nuclear receptor binding SET domain protein 2 (NSD2) in an isogenic RCH-ACV NSD2 p.E1099K mutant (9B) (AID 1645876). Note: nearly all actives have a fitted effect of over 70% in size. Note: potency is the fitted concentration of half-maximal effect.
A short description of test [3]: Primary qHTS for inhibitors of nuclear receptor binding SET domain protein 2 (NSD2) in an RCH-ACV wild type WT cells (2C) (AID 1645877). Note: nearly all actives have a fitted effect of over 70% in size. Note: potency is the fitted concentration of half-maximal effect.
Test [4] deals with HaCat. The test is described as follows: Cytotoxic Profiling of Annotated Libraries Using Quantitative High-Throughput Screening (AID 1296008). For max response: % is set by controls: 0 for no effect and ±100 for the full control effect. Note: nearly all actives have a fitted effect of over 60% in size. Note: potency is the fitted concentration of half-maximal effect. The conditions noted are these: Five cell lines viability, CellTiter-Glo ATP luminescence, 48-72 h; max response: stronger effect = lower value. An outline of the steps:
(§1)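 Compounds were pin-transferred onto cells and incubated 48 or 72 hr at 37 degree Celsius, 95% humidity. CellTiter-Glo was added, plates sat 10 min at room temperature, then ATP-coupled luminescence was imaged as the viability read-out.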
For orientation: In ATP-based viability assays light output follows the ATP content of the culture.

In a further test the test system is KB-3-1. The description is as above. The note with it: Five cell lines viability, CellTiter-Glo ATP luminescence, 48-72 h; max response: stronger effect = lower value. An outline of the steps:
as §1

The subject of the next test is CRL-7250. The test is described as follows: qHTS assay to identify novel small-molecules to repurpose for Merkel cell carcinoma treatment (AID 1296009). Note: nearly all actives have a fitted effect of over 60% in size. The note with it: MCC and control cell lines, CellTiter-Glo viability, 72 h; series mostly up to 92 µM. An outline of the steps:
(§2)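 Viability readout: ATP luminescence (CellTiter-Glo) after 72 hr drug exposure at 37 degree celsius. Dose-response format was 8 points for NPC and 11 points for MIPE; data normalized to in-plate controls.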

The next test relates to HeLa. The test is described as follows: Primary qHTS to identify gynecologic anti-cancer compounds using libraries of approved drugs and bioactive compounds (AID 1345084). Note: nearly all actives have a fitted effect of over 55% in size. Note: potency is the fitted concentration of half-maximal effect. The conditions noted are these: Gynecologic cancer cell panel viability, ATPlite luminescence, 48 h; series mostly up to 57.5 µM. An outline of the steps: (§3)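 Five-concentration response, 48 h; readout is ATP-driven luciferase luminescence.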

The next test deals with SKOV3. The description is as above. The conditions noted are these: Gynecologic cancer cell panel viability, ATPlite luminescence, 48 h; series mostly up to 57.5 µM. The gist of the method:
as §3

Test [5] is described as follows: P-glycoprotein substrates identified in KB-3-1 adenocarcinoma cell line, qHTS therapeutic library screen (AID 1346986). Note: nearly all actives have a fitted effect of over 60% in size. An outline of the steps:
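72 h cell-killing screen, 500 cells/well, CellTiter-Glo luminescence. Paired lines KB-3-1/KB-8-5-11; P-gp dependence checked by tariquidar co-treatment and HEK-293 MDR-19 versus empty-vector cells.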

The target in test [6] is Cytochrome P450 2D6 (Homo sapiens) (UniProt P10635). The test is described as follows: Cytochrome P450 family 2 subfamily D member 6 (CYP2D6) small molecule antagonists: luciferase biochemical (cell-free) qHTS assay (AID 1645840; active = well fitted curve in the direction sought with a large enough effect in the repeat runs; an effect the other way counts as inactive or inconclusive; note: potency is the fitted concentration of half-maximal effect; nearly all actives have a fitted effect of over 55% in size). An outline of the steps: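 P450-Glo CYP2D6 system: proluciferin substrate converted by enzyme to luciferin, read by luminescence proportional to activity. Enzyme-substrate mix with compound 10 min at room temperature, then NADPH regeneration 1 h before detection reagent.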

Test [7] concerns the target Catechol O-methyltransferase (Homo sapiens) (UniProt P21964). As to the kind of experiment: Confirmatory Screen for Target Class Profiling of Small Molecule Inhibitors of Methyltransferases (AID 1745852; calls by dose curve; for activity change, negative = inhibition: % is set by controls: 0 for no effect and ±100 for the full control effect). The conditions noted are these: MTase-Glo luminescence, SAH detection, recombinant enzyme; measured here: COMT max response; stronger effect = lower value.
The target of test [8] is Guanidinoacetate N-methyltransferase (Homo sapiens) (UniProt Q14353). The description is as above. The conditions noted are these: activity change, negative = inhibition: at 57.3 µM (top of the series) unless noted.
In test [9] the target is Nicotinamide N-methyltransferase (Homo sapiens) (UniProt P40261). Described as above. The conditions noted are these: MTase-Glo luminescence, SAH detection, recombinant enzyme; measured here: NNMT max response; stronger effect = lower value.
Test [10] deals with Phenylethanolamine N-methyltransferase (Homo sapiens) (UniProt P11086). The description is as above. The conditions noted are these: MTase-Glo luminescence, SAH detection, recombinant enzyme; measured here: PNMT max response; stronger effect = lower value.
The nature of test [11]: Primary redox qHTS assay for identification of artifact compounds. (AID 1845223).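 Note: 0% = DMSO and 100% = reference compound.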 An outline of the steps:
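Redox-cycling detection via DTT (250 uM final) oxidation coupled to Amplex Red (25 uM)/HRP (250 mU/mL) in HBSS. 15 min preincubation plus 30 min after DTT, room temperature. Ex/Em 525/598 nm; 4-parameter Hill fit against DMSO and 10 uM DA3003.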

The test system of test [12] is HACAT. The test is described as follows: qHTS assay to identify novel small-molecules to repurpose for Merkel cell carcinoma treatment (AID 1296009). Note: nearly all actives have a fitted effect of over 60% in size. The note with it: MCC and control cell lines, CellTiter-Glo viability, 72 h; at 44.8 µM (top of the series) unless noted. An outline of the steps:
as §2

A further test relates to NIH3T3. Described as above. The note with it: MCC and control cell lines, CellTiter-Glo viability, 72 h; at 44.8 µM (top of the series) unless noted. The gist of the method: as §2
Test [13] is described as follows: qHTS drug screen for cell cycle checkpoint inhibitors in PARPi-resistant BRCA-mutant ovarian cancer cell lines. (AID 1963452; calls by dose curve). The conditions noted are these: PEO1/OlaR viability, CellTiter-Glo luminescence, 96 h, stronger effect = lower value. The gist of the method: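 PEO1, PEO4 and PEO1/OlaR ovarian cancer cells, 600 per well, exposed 96 h at 37C to a dilution series. Viability read by CellTiter-Glo luminescence, normalized to DMSO and empty wells; activity summarized as Z-AUC.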

Another test deals with HEK293. The test is described as follows: Cytotoxic Profiling of Annotated Libraries Using Quantitative High-Throughput Screening (AID 1296008). For max response: % is set by controls: 0 for no effect and ±100 for the full control effect. Note: nearly all actives have a fitted effect of over 60% in size. Note: potency is the fitted concentration of half-maximal effect. The conditions noted are these: Five cell lines viability, CellTiter-Glo ATP luminescence, 48-72 h; max response: stronger effect = lower value. The gist of the method:
as §1

Test [14] addresses Cytochrome P450 2C9 (Homo sapiens) (UniProt P11712). As to the kind of experiment: Cytochrome P450 family 2 subfamily C member 9 (CYP2C9) small molecule antagonists: luciferase biochemical (cell-free) qHTS assay (AID 1645842; active = well fitted curve in the direction sought with a large enough effect in the repeat runs; an effect the other way counts as inactive or inconclusive; note: potency is the fitted concentration of half-maximal effect; nearly all actives have a fitted effect of over 55% in size). An outline of the steps:
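P450-Glo CYP2C9 system: proluciferin substrate with enzyme in mix containing 0.4% BSA, 10 min at room temperature, then NADPH regeneration solution added and incubated 1 h at 37C. Detection reagent stopped reaction; luminescence read after 20 min as RLU.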

Catechol O-methyltransferase (Homo sapiens), sequence (P21964 whole entry, looked up): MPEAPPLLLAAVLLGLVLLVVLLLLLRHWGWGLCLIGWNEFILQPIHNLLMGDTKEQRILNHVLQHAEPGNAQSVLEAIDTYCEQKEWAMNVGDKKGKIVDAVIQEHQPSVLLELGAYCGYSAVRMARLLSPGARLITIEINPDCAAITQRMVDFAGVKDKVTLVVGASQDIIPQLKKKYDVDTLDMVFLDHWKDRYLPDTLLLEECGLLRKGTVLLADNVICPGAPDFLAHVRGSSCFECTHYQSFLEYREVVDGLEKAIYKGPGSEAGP
Nicotinamide N-methyltransferase (Homo sapiens), sequence (P40261 whole entry, looked up): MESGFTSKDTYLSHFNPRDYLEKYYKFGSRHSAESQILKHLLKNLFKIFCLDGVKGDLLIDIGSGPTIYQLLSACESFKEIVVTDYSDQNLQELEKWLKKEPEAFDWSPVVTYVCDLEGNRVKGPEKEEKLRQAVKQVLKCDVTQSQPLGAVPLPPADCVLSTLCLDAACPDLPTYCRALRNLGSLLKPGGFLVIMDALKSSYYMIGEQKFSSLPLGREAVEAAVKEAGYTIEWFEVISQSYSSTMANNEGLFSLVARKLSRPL
Cytochrome P450 2D6 (Homo sapiens), sequence (P10635 whole entry, looked up): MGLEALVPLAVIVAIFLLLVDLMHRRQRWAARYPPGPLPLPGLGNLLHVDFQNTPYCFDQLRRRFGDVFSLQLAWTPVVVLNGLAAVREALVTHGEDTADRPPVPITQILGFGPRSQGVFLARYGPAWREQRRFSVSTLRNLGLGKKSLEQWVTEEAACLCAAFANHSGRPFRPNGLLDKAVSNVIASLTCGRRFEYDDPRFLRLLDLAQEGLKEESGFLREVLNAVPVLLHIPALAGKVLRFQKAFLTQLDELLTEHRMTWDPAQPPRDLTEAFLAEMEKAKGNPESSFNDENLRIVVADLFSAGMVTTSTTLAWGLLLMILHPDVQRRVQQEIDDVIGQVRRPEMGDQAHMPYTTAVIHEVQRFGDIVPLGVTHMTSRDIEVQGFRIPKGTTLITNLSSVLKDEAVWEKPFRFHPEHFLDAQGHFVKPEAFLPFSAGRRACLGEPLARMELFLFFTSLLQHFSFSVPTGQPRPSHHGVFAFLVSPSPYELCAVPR
Phenylethanolamine N-methyltransferase (Homo sapiens), sequence (P11086 whole entry, looked up): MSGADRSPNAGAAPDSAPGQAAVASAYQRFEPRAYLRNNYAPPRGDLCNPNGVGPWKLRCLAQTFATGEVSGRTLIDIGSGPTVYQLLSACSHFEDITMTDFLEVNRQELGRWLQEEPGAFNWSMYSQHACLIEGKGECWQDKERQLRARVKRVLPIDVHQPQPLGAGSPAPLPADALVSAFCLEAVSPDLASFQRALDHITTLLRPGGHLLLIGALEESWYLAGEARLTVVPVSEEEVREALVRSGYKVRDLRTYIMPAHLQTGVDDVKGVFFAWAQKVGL
Cytochrome P450 2C9 (Homo sapiens), sequence (P11712 whole entry, looked up): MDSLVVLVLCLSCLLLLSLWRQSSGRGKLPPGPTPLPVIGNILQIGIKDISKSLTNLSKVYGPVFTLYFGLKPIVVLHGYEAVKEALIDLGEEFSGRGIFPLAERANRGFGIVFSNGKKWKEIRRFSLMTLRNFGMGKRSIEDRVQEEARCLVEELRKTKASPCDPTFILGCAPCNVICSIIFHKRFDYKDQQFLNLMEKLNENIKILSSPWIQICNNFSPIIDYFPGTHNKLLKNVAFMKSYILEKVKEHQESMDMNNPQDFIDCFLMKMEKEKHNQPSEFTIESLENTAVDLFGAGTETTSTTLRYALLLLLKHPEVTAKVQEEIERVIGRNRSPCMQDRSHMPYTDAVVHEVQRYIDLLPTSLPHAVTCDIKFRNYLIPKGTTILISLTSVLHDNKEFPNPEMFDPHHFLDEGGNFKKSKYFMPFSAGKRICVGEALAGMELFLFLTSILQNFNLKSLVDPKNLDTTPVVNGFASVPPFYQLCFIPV

In the case of `CC12CCC3C(C1)c1c(cc(O)c(C(=O)c4ccccc4)c1OC3(C)C)O2` (configuration not stated), the Potency result (in test [1]; in [2]; in test [3]; with CRL-7250; in the test on HeLa; in the test with SKOV3) was “inactive” each time. For the same compound, the max response in the test with HaCat [4] is -1.85% (inactive); in the test on KB-3-1 it was -6.92% (inactive).

As to `CCCN(CCC)[C@@H]1CCc2ccc3[nH]c(C#N)cc3c2C1`, the Potency result (in test [5]; in [2]; in test [11]; with CRL-7250; in the test with HeLa) was “inactive” each time. Besides, the Potency in test [6] is 338 nM (active). Also, the activity in test [7] was -0.359%; in test [9], -9.72%; in test [10], -4.55%. This compound also registered an activity change, negative = inhibition in [8] of 0%. Besides, the outcome with HaCat [4], in the test on KB-3-1, in the test with HACAT [12] and with NIH3T3 was “inactive” throughout.

For the compound `COc1cc(C(=O)N2CC[C@@H](O)[C@@H](N)C2)cc2nc(-c3cc4ccccc4n3CC3CC3)n(C)c12`, the Potency was 20900 nM (active) in test [2], 18600 nM (active) in test [3] and 14800 nM (active) with HEK293. In addition, the Z-AUC was 0.124 (inactive) in [13], 1.05 in test [13] (measured here: PEO1 parental Z-AUC) and 0.456 in [13] (measured here: PEO4 Z-AUC).

For the compound `CCCCOC(=O)c1ccnc2cc(C(OCCN3CCCCC3)c3ccccc3Cl)sc12` (configuration not stated), the Potency in test [2] is 23000 nM (active). The activity in test [7] was -6.9%; in test [9], -22.8%; in test [10], -16.1%. In test [8], this compound showed an activity change, negative = inhibition of 6.41%. Moreover, the Potency entry (in [11]; in the test on HeLa; with SKOV3) was “inactive” throughout. In addition, the outcome with HaCat [4] and in the test with HACAT [12] was “inactive” in each case.

As for `CO[C@H]1C[C@H](O[C@H]2CC[C@]3(C=O)[C@H]4CC[C@]5(C)[C@@H](C6=CC(=O)OC6)CC[C@]5(O)[C@@H]4CC[C@]3(O)C2)O[C@H](C)[C@H]1O`, the Potency in [1] is 126 nM (active); in [2], 39.9 nM (active); in the test on HaCat [4], 356 nM (active); in the test on KB-3-1, 126 nM (active); in the test with SKOV3 it was 141 nM (active). Moreover, in [11], the Potency result is “inactive”. Besides, in the test with NIH3T3, the outcome was “inactive [at 17.4 µM]”.

Regarding `C=C(C)[C@@]12O[C@@H]1[C@@]1(C)C(=C[C@H]2O)CC[C@@H](O)[C@@H]1C`, the Potency result (in [5]; in [1]; in [2]; in [3]; in [11]; in the test with SKOV3) was “inactive” throughout. Further, in the test on HaCat [4], the max response was -1.07% (inactive). For the same compound, in the test with KB-3-1, the outcome was “inactive”.

For the compound `COc1ccc2c(c1)c(CCN(C)C)cn2S(=O)(=O)c1ccccc1`, the Potency result (in test [1]; in test [11]; with HeLa; in the test with SKOV3) was “inactive” in each case. In addition, the results for the Potency in test [6] and in test [14] were 1510 nM (active) and 15100 nM (active), respectively. Also, the outcome in the test on HaCat [4], with HACAT [12] and in the test with NIH3T3 was “inactive” in each case.
